Assay results published in PubChem BioAssay (Tox21).
Values without a mark were called inactive. Inconclusive results are not listed. A call without a number means that no potency is given here. Active and inactive are the calls of the source. Unless noted, the call rests on the fitted dose curve; in most records, active means well fitted curve in the direction sought with a large enough effect in the repeat runs; inconclusive means weak or mixed curves; inactive means no such curve, though single readings can be large; an effect the other way counts as inactive or inconclusive.

What was measured:
[1] = A CellTox Green Cytotoxicity Assay to monitor cytotoxicity in HEK293 cells - 16 hour (AID 1224888); further: nearly all actives have a fitted effect of over 35% in size
In short: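 Real-time, in one plate: 600 HEK293 cells/well with dead-cell DNA dye, pinned compound after 5 h, 37 C incubation over 40 h; viable cells give no appreciable fluorescence.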

[2] = A CellTox Green Cytotoxicity Assay to monitor cytotoxicity in HepG2 cells - 8 hour (AID 1224890); further: nearly all actives have a fitted effect of over 45% in size
In short: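 Cytotoxicity was tracked as dead-cell DNA fluorescence in HepG2 cells treated with test compounds at 37 C; each time-point value comes from one kinetic series spanning 0, 8, 16, 24, 32 and 40 h.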

[3] = qHTS assay to identify small molecule antagonists of the estrogen receptor alpha (ER-alpha) signaling pathway using the BG1 cell line in the presence of 0.1 nM 17-beta-estradiol - cell viability counter screen (AID 1259241); further: nearly all actives have a fitted effect of over 40% in size
In short: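 Viability in VM7Luc4E2 cells after 22 hr compound exposure under 0.1 nM 17beta-estradiol stimulation, by CellTiter-Fluor.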

[4] = qHTS assay to identify small molecule HDAC inhibitors (AID 1259364);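 further: wild-type HCT-116 cells with endogenous class I/II HDAC activity; top concentration of the series differs between compounds; nearly all actives have a fitted effect of over 45% in size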
In short: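 HCT-116 wt cells, 1,500/well, overnight attach. Compounds (DMSO) 2 h, 37 °C. HDAC-Glo I/II, 30 min RT. Luminescence.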

[5] = qHTS assay to identify small molecule HDAC inhibitors - cell viability counter screen (AID 1259365); further: series mostly up to about 92 µM; nearly all actives have a fitted effect of over 50% in size
In short: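 Cytotoxicity was gauged in wild-type HCT-116 cells after a brief 2hr treatment with DMSO-dissolved compounds at 37C and 5% CO2, using CellTiter-Glo luminescence developed for 30min at room temperature.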

[6] = qHTS assay to identify small molecule agonists of the sonic hedgehog signaling (Shh) pathway - cell viability counter screen (AID 1259366); further: nearly all actives have a fitted effect of over 50% in size
In short: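 Stable Gli1-Luc NIH/3T3 clone, 2,000 cells/well. Compound exposure 24hr at 37C. Read-out: CellTiter-Fluor fluorescence.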

[7] = qHTS assay to identify small molecule agonists of the sonic hedgehog signaling (Shh) pathway (AID 1259368; calls by dose curve;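 further: NIH/3T3-derived 3T3Gli1-Luc cells carrying a stable Gli1-driven firefly luciferase reporter; series mostly up to about 92 µM; nearly all actives have a fitted effect of over 15% in size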)
In short: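 Following a 24 hr incubation with DMSO-dissolved compounds at 37 C, 5% CO2, Gli1-Luc NIH/3T3-derived cells received luciferase reagent for 30 min at room temperature prior to luminescence measurement.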

[8] = qHTS assay to identify small molecule antagonists of the sonic hedgehog signaling (Shh) pathway (AID 1259369; calls by dose curve; further: nearly all actives have a fitted effect of over 45% in size)
In short: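 Read-out is luminescence from a firefly luciferase gene controlled by the Gli1 response element, in 3T3Gli1-Luc cells pre-incubated 4hr then exposed to compounds and conditioned medium for 24hr.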

[9] = molecular target: Estrogen receptor beta (Homo sapiens) (UniProt Q92731); assay: qHTS assay to identify small molecule agonists of the estrogen receptor beta (ER-beta) signaling pathway (AID 1259377; active means well fitted activation curve with a large enough effect in the signal ratio in the repeat runs, not every such curve was filed as active; the % refers to the signal ratio; further: potency means the concentration at half of the fitted maximal effect)
In short: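 Measured by fluorescence intensity from a B/G FRET beta-lactamase substrate (2 h, room temperature) in ER-beta-UAS-bla HEK293T cells treated with DMSO-dissolved compounds for 16 hr at 37C and 5% CO2.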

[10] = molecular target: Estrogen receptor beta (Homo sapiens) (UniProt Q92731); assay: qHTS assay to identify small molecule antagonists of the estrogen receptor beta (ER-beta) signaling pathway (AID 1259378; active means well fitted inhibition curve with a large enough effect in the signal ratio in the repeat runs, not every such curve was filed as active; the % refers to the signal ratio)
In short: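 ER-beta-UAS-bla HEK293T (GripTite) cells in 2% charcoal-stripped FBS medium were preincubated 6 hr at 37C, dosed with compound, then stimulated with 1 nM E2 (final) for 16 hr; beta-lactamase reporter read by B/G FRET fluorescence after 2 hr substrate loading.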

[11] = qHTS assay to identify small molecule agonists of the androgen receptor (AR) signaling pathway in the presence of an antagonist - cell viability counter screen (AID 1259379);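 further: MDA-kb2 human breast cancer cells carrying an MMTV luciferase reporter; series mostly up to about 92 µM; nearly all actives have a fitted effect of over 25% in size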
In short: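 Each compound was tested at 15 concentrations on MDA-kb2 cells in the presence of 3.0uM nilutamide. Viability was measured by CellTiter-Fluor fluorescence after a 16 hr incubation at 37C in a CO2-free atmosphere.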

[12] = qHTS assay to identify small molecule agonists of the estrogen receptor beta (ER-beta) signaling pathway - cell viability counter screen (AID 1259380); further: nearly all actives have a fitted effect of over 30% in size
In short: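 Compounds dissolved in DMSO were pin-transferred onto ER-beta-UAS-bla HEK293T cells that had settled 6 hr, and exposure ran 16 hr at 37C. Following the reporter read, CellTiter-Glo luminescence after 30 min at room temperature indicated cytotoxicity.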

[13] = qHTS RealTime-Glo MT Cell Viability Assay in HEK293 cells - 8 hour (AID 1224887); further: top concentration of the series differs between compounds; nearly all actives have a fitted effect of over 50% in size
In short: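 Kinetic, non-lysing viability readout. Seed HEK293 (600/well) with reagent, incubate 5 h at 37 C/5% CO2, pin 23 nL compound in DMSO, incubate at 37 C, read luminescence at 0, 8, 16, 24, 32, 40 h.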

[14] = qHTS RealTime-Glo MT Cell Viability Assay in HepG2 cells - 0 hour (AID 1224889); further: nearly all actives have a fitted effect of over 50% in size
In short: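 HepG2 suspension premixed with RealTime-Glo reagents is plated at 600 cells per well and left 5 h at 37 C/5% CO2. Compounds in DMSO then go in, and bioluminescence reflecting viable cell number is recorded over 40 h.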

[15] = qHTS assay to identify small molecule antagonists of the androgen receptor (AR) signaling pathway using the MDA cell line in the presence of 0.5 nM R1881 - cell viability counter screen (AID 1259242); further: nearly all actives have a fitted effect of over 45% in size
In short: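 Cells seeded at 3,000/well and allowed 5 hr at 37C, 0% CO2 before compound transfer and R1881 (0.5 nM final) addition; 16 hr later, live-cell protease fluorescence indicated cytotoxicity.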

[16] = molecular target: Estrogen receptor (Homo sapiens) (UniProt P03372); assay: qHTS assay to identify small molecule antagonists of the estrogen receptor alpha (ER-alpha) signaling pathway using the BG1 cell line in the presence of 0.1 nM 17-beta-estradiol (AID 1259244); further: nearly all actives have a fitted effect of over 50% in size
In short: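 Luciferase signal from VM7Luc4E2 ERE-reporter cells, co-dosed with test compound and 0.1 nM final 17beta-estradiol for 22 h, read with ONE-Glo.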

[17] = qHTS assay to identify small molecule antagonists of the sonic hedgehog signaling (Shh) pathway - cell viability counter screen (AID 1259367); further: nearly all actives have a fitted effect of over 55% in size
In short: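 Conditioned medium drove Shh signaling in 3T3 Gli1-Luc cells exposed to compounds at 37C and 5% CO2. Viability was determined from CellTiter-Fluor fluorescence, with reagent incubated 1 hr after 23 hr of treatment.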

[18] = molecular target: Androgen receptor (Homo sapiens) (UniProt P10275); assay: qHTS assay to identify small molecule antagonists of the androgen receptor (AR) signaling pathway using the MDA cell line in the presence of 0.5 nM R1881 (AID 1259243); further: nearly all actives have a fitted effect of over 50% in size
In short: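 Luminescence from an AR/GR-responsive MMTV-luciferase construct in MDA-kb2 breast carcinoma cells, read 30 min after ONE-Glo, following 16 hr co-treatment with compounds and 0.5 nM R1881.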

Sequence of Androgen receptor (Homo sapiens) (P10275 whole entry, looked up): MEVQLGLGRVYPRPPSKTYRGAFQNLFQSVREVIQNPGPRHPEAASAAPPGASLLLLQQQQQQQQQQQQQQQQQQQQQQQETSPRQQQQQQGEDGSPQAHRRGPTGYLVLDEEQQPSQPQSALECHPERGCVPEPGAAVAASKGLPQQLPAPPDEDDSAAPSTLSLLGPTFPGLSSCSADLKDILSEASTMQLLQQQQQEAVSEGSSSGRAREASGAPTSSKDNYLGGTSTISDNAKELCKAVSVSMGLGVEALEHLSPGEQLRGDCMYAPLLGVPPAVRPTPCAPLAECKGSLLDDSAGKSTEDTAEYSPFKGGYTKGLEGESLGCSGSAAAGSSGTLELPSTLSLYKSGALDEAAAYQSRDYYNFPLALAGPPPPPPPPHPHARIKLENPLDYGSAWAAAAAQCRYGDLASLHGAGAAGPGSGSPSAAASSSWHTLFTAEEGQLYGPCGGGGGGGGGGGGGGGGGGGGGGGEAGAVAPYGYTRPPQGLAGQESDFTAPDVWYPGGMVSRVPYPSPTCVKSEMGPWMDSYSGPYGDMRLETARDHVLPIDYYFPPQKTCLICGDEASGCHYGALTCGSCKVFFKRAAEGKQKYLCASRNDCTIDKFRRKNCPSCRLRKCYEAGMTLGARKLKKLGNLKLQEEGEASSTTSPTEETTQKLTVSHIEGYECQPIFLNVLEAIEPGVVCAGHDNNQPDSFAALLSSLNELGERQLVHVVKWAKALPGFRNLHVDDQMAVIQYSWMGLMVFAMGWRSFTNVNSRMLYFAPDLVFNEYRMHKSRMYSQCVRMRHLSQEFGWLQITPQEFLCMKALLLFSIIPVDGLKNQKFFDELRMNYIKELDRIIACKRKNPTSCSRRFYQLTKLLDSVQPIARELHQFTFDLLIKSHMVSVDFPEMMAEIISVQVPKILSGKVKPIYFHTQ
Sequence of Estrogen receptor (Homo sapiens) (P03372 whole entry, looked up): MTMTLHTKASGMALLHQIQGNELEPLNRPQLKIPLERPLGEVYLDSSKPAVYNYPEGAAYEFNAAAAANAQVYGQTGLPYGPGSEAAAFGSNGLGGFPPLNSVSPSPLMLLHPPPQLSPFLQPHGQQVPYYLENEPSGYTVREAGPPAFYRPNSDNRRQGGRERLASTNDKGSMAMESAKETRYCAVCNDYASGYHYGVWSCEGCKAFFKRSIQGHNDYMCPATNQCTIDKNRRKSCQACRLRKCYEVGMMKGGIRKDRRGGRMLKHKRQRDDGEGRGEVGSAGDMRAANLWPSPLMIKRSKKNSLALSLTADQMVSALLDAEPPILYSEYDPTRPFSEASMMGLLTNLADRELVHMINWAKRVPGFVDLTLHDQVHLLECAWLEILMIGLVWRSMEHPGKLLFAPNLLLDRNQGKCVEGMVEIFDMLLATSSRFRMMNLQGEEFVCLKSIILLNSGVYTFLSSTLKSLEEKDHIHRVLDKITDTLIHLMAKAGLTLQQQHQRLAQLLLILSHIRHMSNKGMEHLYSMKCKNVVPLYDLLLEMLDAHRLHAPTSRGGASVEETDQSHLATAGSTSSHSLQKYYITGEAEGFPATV
Sequence of Estrogen receptor beta (Homo sapiens) (Q92731 whole entry, looked up): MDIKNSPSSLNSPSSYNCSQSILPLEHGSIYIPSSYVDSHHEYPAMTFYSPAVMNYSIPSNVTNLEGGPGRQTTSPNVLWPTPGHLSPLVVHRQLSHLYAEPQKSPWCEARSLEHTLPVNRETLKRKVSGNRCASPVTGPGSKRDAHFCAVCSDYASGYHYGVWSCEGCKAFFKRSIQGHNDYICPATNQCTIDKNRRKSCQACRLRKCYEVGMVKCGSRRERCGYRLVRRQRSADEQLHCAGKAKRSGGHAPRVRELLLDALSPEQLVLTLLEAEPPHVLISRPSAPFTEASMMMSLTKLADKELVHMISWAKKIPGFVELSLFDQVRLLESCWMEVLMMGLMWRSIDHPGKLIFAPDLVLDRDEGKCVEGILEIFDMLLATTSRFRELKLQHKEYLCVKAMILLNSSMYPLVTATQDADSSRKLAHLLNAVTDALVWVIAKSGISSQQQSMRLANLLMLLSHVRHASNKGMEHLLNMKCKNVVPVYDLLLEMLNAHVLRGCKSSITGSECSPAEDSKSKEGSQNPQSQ

Row | Structure (SMILES) | Potency [1] | Potency [2] | Potency [3] | Potency [4] | outcome [5] | Potency [6] | outcome [7] | Potency [8] | Potency [9] | outcome [10] | Potency [11] | outcome [12] | Potency [13] | Potency [14] | Potency [15] | Potency [16] | Potency [17] | outcome [18]
1 | CO[Si](CCCCl)(OC)OC | inactive | inactive | inactive | inactive | inactive | inactive | inactive | inactive | inactive | inactive | inactive | inactive | – | – | – | – | – | –
2 | O=C(Oc1ccccc1C(=O)O)c1ccccc1O | – | inactive | inactive | inactive | inactive | inactive | inactive | inactive | – | – | inactive | inactive | inactive | inactive | inactive | inactive | inactive | –
3 | COCC(=O)Nc1c(I)c(C(=O)NCC(O)CO)c(I)c(C(=O)N(C)CC(O)CO)c1I (configuration not stated) | inactive | inactive | inactive | inactive | inactive | inactive | – | inactive | inactive | inactive | inactive | inactive | – | inactive | inactive | inactive | inactive | inactive
4 | CC(C)(CO)[C@@H](O)C(=O)NCCCO | inactive | inactive | inactive | inactive | inactive | inactive | inactive | inactive | inactive | inactive | inactive | inactive | inactive | – | inactive | inactive | inactive | –
5 | O=C(O)C(=O)Nc1cccc(-c2nn[nH]n2)c1 | inactive | inactive | inactive | inactive | inactive | inactive | inactive | inactive | – | – | inactive | inactive | inactive | inactive | inactive | – | inactive | –
6 | Cc1ccccc1C | inactive | inactive | inactive | inactive | – | inactive | inactive | – | inactive | inactive | inactive | inactive | inactive | – | inactive | inactive | inactive | –
7 | CC(=O)OC(C(=O)c1ccccc1)c1ccccc1 (configuration not stated) | inactive | inactive | inactive | inactive | inactive | – | – | inactive | inactive | inactive | inactive | inactive | – | inactive | inactive | inactive | inactive | inactive
8 | COc1cc2c3cc1Oc1cc(ccc1O)C[C@@H]1c4c(cc(OC)c(O)c4Oc4ccc(cc4)C[C@@H]3N(C)CC2)CC[N+]1(C)C | inactive | inactive | inactive | inactive | inactive | inactive | inactive | inactive | 26.6 µM (active) | – | inactive | inactive | inactive | – | inactive | – | inactive | –
9 | CC(=O)OC(C)(C)Cc1ccccc1 | – | inactive | inactive | – | inactive | inactive | inactive | – | – | – | inactive | inactive | inactive | inactive | inactive | – | inactive | –
10 | O=C(O)c1ccc(OCCN2CCCCC2)cc1 | – | inactive | inactive | inactive | inactive | inactive | – | inactive | inactive | inactive | inactive | inactive | inactive | inactive | inactive | inactive | inactive | inactive
